Source: PubChem BioAssay AID1159580 (chemical genetic matrix, 2015)
“And” between values parts separate entries of the source, which are not always exact repeats. Identical values can stand only once. Out of some 5,500 compounds screened, about 2,000 (36%) were called active. Not shown: some 18% with an inconclusive outcome. Rule as the data show it: active = normalized growth mostly below about 0.91 (no sharp cut-off); inconclusive = no clear call, values can overlap the other calls; inactive = mostly above about 0.92. The list shows a part of the results.

Experiment: chemical genetic growth profiling, strain panel (AID 1159580);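 also: tested at 20 µM; growth read once vehicle control cultures reached saturation at 30 °C; 1 = growth at the plate median or of vehicle wells; lower values mean less growth of the strain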
Conditions: S. cerevisiae deletion strains, growth OD
[1] = locus YAL013W, strain DEP1, stronger effect = lower value
[2] = locus YGR078C, strain PAC10, stronger effect = lower value
[3] = locus YMR307W, strain GAS1, stronger effect = lower value

Measured: normalized growth

N[C@@H](Cn1oc(=O)[nH]c1=O)C(=O)O
inactive: [1] 1.01 | locus YAL040C, strain CLN3, stronger effect = lower value 0.975 | locus YCL061C, strain MRC1 (second series), stronger effect = lower value 0.991 | locus YDR150W, strain NUM1, stronger effect = lower value 0.996 | locus YDR363W, strain ESC2, stronger effect = lower value 0.968 | locus YER002W, strain NOP16, stronger effect = lower value 0.979 | [2] 0.979 | locus YMR263W, strain SAP30, stronger effect = lower value 1.01 | [3] 1.02 | locus YNL153C, strain GIM3, stronger effect = lower value 0.996 | locus YNL175C, strain NOP13, stronger effect = lower value 0.99 | locus YNL197C, strain WHI3, stronger effect = lower value 0.972 | locus YNL224C, strain SQS1, stronger effect = lower value 0.989 | locus YOR083W, strain WHI5 (second series), stronger effect = lower value 0.961

CC(CCC(=O)O)[C@H]1CCC2C3CC[C@@H]4C[C@H](O)CC[C@]4(C)C3CC[C@@]21C (some centres undefined)
inactive: locus YAL021C, strain ccr4, stronger effect = lower value 0.982 | locus YAL026C, strain drs2, stronger effect = lower value 0.946 | locus YAL030W, strain snc1, stronger effect = lower value 0.989 | locus YBL061C, strain skt5, stronger effect = lower value 1.03 | locus YBR021W, strain FUR4, stronger effect = lower value 0.932 | locus YBR023C, strain chs3, stronger effect = lower value 0.924 | locus YBR171W, strain sec66, stronger effect = lower value 1.01 | locus YBR229C, strain ROT2, stronger effect = lower value 1.04 | locus YBR231C, strain swc5, stronger effect = lower value 0.939 | locus YBR279W, strain paf1, stronger effect = lower value 1.01 | locus YCL011C, strain gbp2, stronger effect = lower value 0.974 | locus YCL029C, strain bik1, stronger effect = lower value 0.993 | locus YCL061C, strain MRC1, stronger effect = lower value 0.931 | locus YCL069W, strain vba3, stronger effect = lower value 1 | locus YCR088W, strain abp1, stronger effect = lower value 0.993 | locus YDL005C, strain med2, stronger effect = lower value 1.01 | locus YDL040C, strain nat1, stronger effect = lower value 1.03 | locus YDL185W, strain tfp1, stronger effect = lower value 1.04 | locus YDR001C, strain nth1, stronger effect = lower value 1.02 | locus YDR069C, strain doa4, stronger effect = lower value 0.947 | locus YDR101C, strain arx1, stronger effect = lower value 0.977 | locus YDR159W, strain sac3, stronger effect = lower value 0.925 | locus YDR195W, strain ref2 1.07 | locus YDR297W, strain sur2, stronger effect = lower value 1 | locus YDR318W, strain mcm21, stronger effect = lower value 0.951 | locus YDR334W, strain swr1, stronger effect = lower value 0.989 | locus YDR335W, strain msn5, stronger effect = lower value 0.926 | locus YDR388W, stronger effect = lower value 1.01 | locus YEL003W, strain gim4, stronger effect = lower value 0.94 | locus YEL037C, strain rad23, stronger effect = lower value 0.994 | locus YEL061C, strain CIN8 (second series), stronger effect = lower value 1.01 | locus YER016W, strain bim1, stronger effect = lower value 1 | locus YER110C, stronger effect = lower value 1.07 | locus YER111C, strain swi4, stronger effect = lower value 1.01 | locus YER155C, strain BEM2 (second series), stronger effect = lower value 1.04 | locus YER167W, strain BCK2, stronger effect = lower value 0.906 | locus YFR010W, strain ubp6, stronger effect = lower value 0.982 | locus YGL078C, strain dbp3, stronger effect = lower value 0.926 | locus YGL167C, strain pmr1, stronger effect = lower value 0.988 | locus YGL227W, strain vid30, stronger effect = lower value 1 | locus YGL240W, strain doc1, stronger effect = lower value 0.89 | locus YGL253W, strain hxk2, stronger effect = lower value 0.989 | locus YGR252W, strain gcn5, stronger effect = lower value 0.792 | locus YHR013C, strain ard1, stronger effect = lower value 1.01 | locus YHR027C, strain rpn1, stronger effect = lower value 0.94 | locus YHR079C, strain IRE1 (second series), stronger effect = lower value 1.06 | locus YHR079C, strain IRE1, stronger effect = lower value 0.955 | locus YHR200W, strain rpn10, stronger effect = lower value 1.02 | locus YIL073C, strain SPO22, stronger effect = lower value 0.937 | locus YIL125W, strain kgd1, stronger effect = lower value 1.04 | locus YIR030C, strain dcg1, stronger effect = lower value 1.04 | locus YJL092W, strain hpr5, stronger effect = lower value 0.966 | locus YJL115W, strain asf1, stronger effect = lower value 1.01 | locus YJL129C, strain trk1, stronger effect = lower value 0.914 | locus YJL134W, strain LCB3, stronger effect = lower value 1.04 | locus YJL154C, strain vps35, stronger effect = lower value 0.997 | locus YJL164C, strain tpk1, stronger effect = lower value 0.92 | locus YJL187C, strain SWE1, stronger effect = lower value 0.979 | locus YJR066W, strain TOR1, stronger effect = lower value 0.952 | locus YKL009W, strain mrt4, stronger effect = lower value 0.935 | locus YKL068W, stronger effect = lower value 1.05 | locus YKL085W, strain MDH1 (second series), stronger effect = lower value 1.03 | locus YKL085W, strain MDH1, stronger effect = lower value 1.03 | locus YKL160W, strain elf1, stronger effect = lower value 0.927 | locus YKR026C, strain gcn3, stronger effect = lower value 1.02 | locus YKR091W, strain srl3, stronger effect = lower value 1.03 | locus YLL001W, strain dnm1, stronger effect = lower value 0.933 | locus YLL026W, stronger effect = lower value 0.955 | locus YLL041C, strain sdh2, stronger effect = lower value 1.02 | locus YLR058C, strain SHM2, stronger effect = lower value 0.893 | locus YLR113W, strain HOG1, stronger effect = lower value 0.963 | locus YLR221C, strain rsa3, stronger effect = lower value 0.938 | locus YLR258W, strain gsy2, stronger effect = lower value 0.967 | locus YLR268W, strain sec22, stronger effect = lower value 0.886 | locus YLR357W, strain rsc2, stronger effect = lower value 1.07 | locus YLR370C, strain arc18, stronger effect = lower value 0.991 | locus YLR371W, strain rom2, stronger effect = lower value 1.09 | locus YLR384C, strain iki3, stronger effect = lower value 1.07 | locus YML016C, strain PPZ1, stronger effect = lower value 1.01 | locus YML032C, strain rad52, stronger effect = lower value 0.914 | locus YML120C, strain ndi1, stronger effect = lower value 0.93 | locus YML124C, strain tub3, stronger effect = lower value 1.05 | locus YMR078C, strain ctf18, stronger effect = lower value 1.06 | locus YMR125W, strain sto1, stronger effect = lower value 1.08 | locus YMR129W, stronger effect = lower value 1.03 | locus YMR223W, strain ubp8, stronger effect = lower value 0.934 | locus YMR231W, strain pep5, stronger effect = lower value 0.95 | locus YNL128W, strain TEP1, stronger effect = lower value 0.866 | locus YNL183C, strain NPR1, stronger effect = lower value 0.935 | locus YNL209W, strain ssb2, stronger effect = lower value 0.993 | locus YNL233W, strain BNI4, stronger effect = lower value 0.926 | locus YNL248C, strain rpa49, stronger effect = lower value 0.938 | locus YNL250W, strain rad50, stronger effect = lower value 1.02 | locus YNL271C, strain bni1, stronger effect = lower value 1.02 | locus YNL298W, strain CLA4, stronger effect = lower value 0.978 | locus YNL322C, strain KRE1 (second series), stronger effect = lower value 1.01 | locus YNR049C, strain mso1, stronger effect = lower value 0.987 | locus YOL012C, strain htz1 1.89 | locus YOL147C, strain pex11, stronger effect = lower value 1.02 | locus YOR061W, strain CKA2, stronger effect = lower value 0.964 | locus YOR070C, strain gyp1, stronger effect = lower value 0.953 | locus YOR080W, strain dia2, stronger effect = lower value 0.973 | locus YOR144C, strain elg1, stronger effect = lower value 1.02 | locus YOR231W, strain MKK1, stronger effect = lower value 0.97 | locus YOR265W, strain rbl2, stronger effect = lower value 0.994 | locus YOR270C, strain vph1, stronger effect = lower value 0.807 | locus YOR290C, strain snf2, stronger effect = lower value 0.937 | locus YPL106C, strain sse1, stronger effect = lower value 1.12 | locus YPL240C, strain hsp82, stronger effect = lower value 1.03 | locus YPL241C, strain CIN2, stronger effect = lower value 0.997 | locus YPL256C, strain CLN2, stronger effect = lower value 1.05 | locus YPR163C, strain tif3, stronger effect = lower value 0.968 | locus YPR167C, strain met16, stronger effect = lower value 0.991 | strain wtn01, stronger effect = lower value 0.961
0.522 (active) and 0.953 (inactive): locus YJL095W, strain BCK1, stronger effect = lower value
0.762 (active) and 0.955 (inactive): locus YHR030C, strain SLT2, stronger effect = lower value
active: [1] 0.831 | locus YBR009C, strain hhf1, stronger effect = lower value 0.888 | locus YCL016C, strain dcc1, stronger effect = lower value 0.909 | locus YDL035C, strain GPR1, stronger effect = lower value 0.528 | locus YDL074C, strain BRE1, stronger effect = lower value 0.698 | locus YDL101C, strain DUN1, stronger effect = lower value 0.713 | locus YDL192W, strain arf1, stronger effect = lower value 0.856 | locus YDR137W, strain rgp1, stronger effect = lower value 0.452 | locus YDR162C, strain NBP2, stronger effect = lower value 0.208 | locus YDR392W, strain spt3, stronger effect = lower value 0.735 | locus YDR502C, strain sam2, stronger effect = lower value 0.878 | locus YEL061C, strain CIN8, stronger effect = lower value 0.912 | locus YER015W, strain faa2, stronger effect = lower value 0.907 | locus YER155C, strain BEM2, stronger effect = lower value 0.852 | locus YGL086W, strain mad1, stronger effect = lower value 0.923 | locus YGL173C, strain kem1, stronger effect = lower value 0.701 | locus YGL248W, strain PDE1, stronger effect = lower value 0.827 | [2] 0.757 | locus YGR135W, strain pre9, stronger effect = lower value 0.84 | locus YGR229C, strain SMI1, stronger effect = lower value 0.356 | locus YHR094C, strain hxt1, stronger effect = lower value 1.08 [resistant] | locus YHR129C, strain ARP1, stronger effect = lower value 0.791 | locus YHR142W, strain chs7, stronger effect = lower value 0.873 | locus YIL066C, strain RNR3, stronger effect = lower value 0.79 | locus YJL095W, strain BCK1 (second series), stronger effect = lower value 0.893 | locus YJL166W, strain qcr8, stronger effect = lower value 0.83 | locus YJL168C, strain set2, stronger effect = lower value 1.14 [resistant] | locus YJL187C, strain SWE1 (second series), stronger effect = lower value 0.791 | locus YJR043C, strain POL32, stronger effect = lower value 0.849 | locus YKL190W, strain CNB1, stronger effect = lower value 0.882 | locus YKR001C, strain vps1, stronger effect = lower value 0.861 | locus YLR027C, strain aat2, stronger effect = lower value 0.921 | locus YLR039C, strain RIC1, stronger effect = lower value 0.479 | locus YLR102C, strain apc9, stronger effect = lower value 1.08 [resistant] | locus YLR262C, strain YPT6 (second series), stronger effect = lower value 0.488 | locus YLR262C, strain YPT6, stronger effect = lower value 0.321 | locus YLR320W, strain mms22, stronger effect = lower value 0.706 | locus YLR330W, strain CHS5, stronger effect = lower value 0.849 | locus YLR342W, strain FKS1 (second series), stronger effect = lower value 0.566 | locus YLR342W, strain FKS1, stronger effect = lower value 0.688 | locus YLR418C, strain cdc73, stronger effect = lower value 0.74 | locus YMR058W, strain fet3, stronger effect = lower value 0.871 | locus YMR205C, strain PFK2, stronger effect = lower value 0.854 | [3] 0.456 | locus YNL067W, strain RPL9B, stronger effect = lower value 0.756 | locus YNL071W, strain lat1, stronger effect = lower value 0.809 | locus YNL307C, strain MCK1, stronger effect = lower value 0.795 | locus YNR052C, strain pop2, stronger effect = lower value 0.838 | locus YOR001W, strain rrp6, stronger effect = lower value 0.851 | locus YOR069W, strain VPS5, stronger effect = lower value 0.876 | locus YOR083W, strain WHI5, stronger effect = lower value 0.844 | locus YOR106W, strain vam3, stronger effect = lower value 0.77 | locus YOR136W, strain idh2, stronger effect = lower value 1.08 [resistant] | locus YOR184W, strain ser1, stronger effect = lower value 0.505 | locus YOR316C, strain cot1, stronger effect = lower value 1.1 [resistant] | locus YPL051W, strain arl3, stronger effect = lower value 0.793 | locus YPL078C, strain atp4, stronger effect = lower value 0.892 | locus YPR119W, strain clb2, stronger effect = lower value 1.11 [resistant] | locus YPR141C, strain kar3, stronger effect = lower value 1.09 [resistant]
